Assay results taken from the supplement of paper PMC9117331.

What was measured:
Settings in all cases: 0.5 µM; time after treatment 48 h; PC9 signalome
PC9 [1] = assay: AKT reporter activity score (signed KS statistic vs DMSO) (signed KS statistic (-1 to 1)); higher = stronger activation of the pathway reporter relative to DMSO
PC9 [2] = assay: RAR reporter activity score (signed KS statistic vs DMSO) (signed KS statistic (-1 to 1)); higher = stronger activation of the pathway reporter relative to DMSO
PC9 [3] = assay: PKC reporter activity score (signed KS statistic vs DMSO) (signed KS statistic (-1 to 1)); higher = stronger activation of the pathway reporter relative to DMSO
PC9 [4] = assay: PKA reporter activity score (signed KS statistic vs DMSO) (signed KS statistic (-1 to 1)); higher = stronger activation of the pathway reporter relative to DMSO
PC9 [5] = assay: p38 reporter activity score (signed KS statistic vs DMSO) (signed KS statistic (-1 to 1)); higher = stronger activation of the pathway reporter relative to DMSO
PC9 [6] = assay: HIF reporter activity score (signed KS statistic vs DMSO) (signed KS statistic (-1 to 1)); higher = stronger activation of the pathway reporter relative to DMSO
PC9 [7] = assay: ERK reporter activity score (signed KS statistic vs DMSO) (signed KS statistic (-1 to 1)); higher = stronger activation of the pathway reporter relative to DMSO
PC9 [8] = assay: JNK reporter activity score (signed KS statistic vs DMSO) (signed KS statistic (-1 to 1)); higher = stronger activation of the pathway reporter relative to DMSO
PC9 [9] = assay: WNT reporter activity score (signed KS statistic vs DMSO) (signed KS statistic (-1 to 1)); higher = stronger activation of the pathway reporter relative to DMSO
PC9 [10] = assay: NFkB reporter activity score (signed KS statistic vs DMSO) (signed KS statistic (-1 to 1)); higher = stronger activation of the pathway reporter relative to DMSO
PC9 [11] = assay: YAP/TAZ reporter activity score (signed KS statistic vs DMSO) (signed KS statistic (-1 to 1)); higher = stronger activation of the pathway reporter relative to DMSO

COc1ccc(-c2cc3c(C)nc(N)nc3n([C@H]3CC[C@H](OCCO)CC3)c2=O)cn1
AKT reporter activity score (PC9 [1]): -0.424 | RAR reporter activity score (PC9 [2]): 0.107 | PKC reporter activity score (PC9 [3]): -0.0883 | PKA reporter activity score (PC9 [4]): -0.172 | p38 reporter activity score (PC9 [5]): -0.364 | HIF reporter activity score (PC9 [6]): -0.153 | ERK reporter activity score (PC9 [7]): 0.0981 | JNK reporter activity score (PC9 [8]): -0.166 | WNT reporter activity score (PC9 [9]): 0.0844 | NFkB reporter activity score (PC9 [10]): -0.0647 | YAP/TAZ reporter activity score (PC9 [11]): 0.155

COc1cc2ncnc(Nc3ccc(F)c(Cl)c3)c2cc1OCCCN1CCOCC1 [Gefitinib (Iressa)]
AKT reporter activity score (PC9 [1]): -0.363 | RAR reporter activity score (PC9 [2]): 0.5 | PKC reporter activity score (PC9 [3]): 0.0998 | PKA reporter activity score (PC9 [4]): -0.3 | p38 reporter activity score (PC9 [5]): -0.282 | HIF reporter activity score (PC9 [6]): 0.136 | ERK reporter activity score (PC9 [7]): -0.664 | JNK reporter activity score (PC9 [8]): 0.166 | WNT reporter activity score (PC9 [9]): 0.25 | NFkB reporter activity score (PC9 [10]): 0.184 | YAP/TAZ reporter activity score (PC9 [11]): 0.4

O=C(/C=C/c1cccc(S(=O)(=O)Nc2ccccc2)c1)NO [Belinostat (PXD101)]
AKT reporter activity score (PC9 [1]): -0.067 | RAR reporter activity score (PC9 [2]): 0.675 | PKC reporter activity score (PC9 [3]): 0.12 | PKA reporter activity score (PC9 [4]): -0.172 | p38 reporter activity score (PC9 [5]): -0.223 | HIF reporter activity score (PC9 [6]): 0.488 | ERK reporter activity score (PC9 [7]): -0.315 | JNK reporter activity score (PC9 [8]): -0.122 | WNT reporter activity score (PC9 [9]): 0.155 | NFkB reporter activity score (PC9 [10]): 0.0869 | YAP/TAZ reporter activity score (PC9 [11]): 0.484

CCN(CC)CCNC(=O)c1c(C)[nH]c(/C=C2\C(=O)Nc3ccc(F)cc32)c1C [Sunitinib Malate (Sutent)]
AKT reporter activity score (PC9 [1]): 0.076 | RAR reporter activity score (PC9 [2]): -0.28 | PKC reporter activity score (PC9 [3]): -0.0463 | PKA reporter activity score (PC9 [4]): 0.13 | p38 reporter activity score (PC9 [5]): 0.139 | HIF reporter activity score (PC9 [6]): -0.147 | ERK reporter activity score (PC9 [7]): 0.0665 | JNK reporter activity score (PC9 [8]): 0.0727 | WNT reporter activity score (PC9 [9]): -0.103 | NFkB reporter activity score (PC9 [10]): -0.134 | YAP/TAZ reporter activity score (PC9 [11]): -0.0629

C[C@H](NC(=O)Cc1cc(F)cc(F)c1)C(=O)N[C@@H]1C(=O)N(C)c2ccccc2-c2ccccc21
AKT reporter activity score (PC9 [1]): -0.303 | RAR reporter activity score (PC9 [2]): 0.0626 | PKC reporter activity score (PC9 [3]): 0.0325 | PKA reporter activity score (PC9 [4]): -0.0914 | p38 reporter activity score (PC9 [5]): 0.0414 | HIF reporter activity score (PC9 [6]): -0.0336 | ERK reporter activity score (PC9 [7]): -0.123 | JNK reporter activity score (PC9 [8]): -0.138 | WNT reporter activity score (PC9 [9]): -0.0477 | NFkB reporter activity score (PC9 [10]): -0.12 | YAP/TAZ reporter activity score (PC9 [11]): -0.114

C#CCC(Cc1cnc2nc(N)nc(N)c2n1)c1ccc(C(=O)N[C@@H](CCC(=O)O)C(=O)O)cc1 (stereo not given in full) [Pralatrexate(Folotyn)]
AKT reporter activity score (PC9 [1]): -0.334 | RAR reporter activity score (PC9 [2]): 0.231 | PKC reporter activity score (PC9 [3]): 0.0797 | PKA reporter activity score (PC9 [4]): -0.237 | p38 reporter activity score (PC9 [5]): -0.0729 | HIF reporter activity score (PC9 [6]): 0.149 | ERK reporter activity score (PC9 [7]): -0.257 | JNK reporter activity score (PC9 [8]): 0.0731 | WNT reporter activity score (PC9 [9]): 0.0527 | NFkB reporter activity score (PC9 [10]): 0.0639 | YAP/TAZ reporter activity score (PC9 [11]): 0.223

O=C(NOC[C@H](O)CO)c1ccc(F)c(F)c1Nc1ccc(I)cc1F
AKT reporter activity score (PC9 [1]): 0.136 | RAR reporter activity score (PC9 [2]): 0.142 | PKC reporter activity score (PC9 [3]): 0.094 | PKA reporter activity score (PC9 [4]): -0.18 | p38 reporter activity score (PC9 [5]): -0.265 | HIF reporter activity score (PC9 [6]): -0.129 | ERK reporter activity score (PC9 [7]): -0.452 | JNK reporter activity score (PC9 [8]): 0.303 | WNT reporter activity score (PC9 [9]): 0.0484 | NFkB reporter activity score (PC9 [10]): 0.228 | YAP/TAZ reporter activity score (PC9 [11]): 0.42

CC(=O)Nc1cccc(-n2c(=O)n(C3CC3)c(=O)c3c(Nc4ccc(I)cc4F)n(C)c(=O)c(C)c32)c1
AKT reporter activity score (PC9 [1]): 0.278 | RAR reporter activity score (PC9 [2]): 0.158 | PKC reporter activity score (PC9 [3]): -0.0489 | PKA reporter activity score (PC9 [4]): -0.226 | p38 reporter activity score (PC9 [5]): 0.0617 | HIF reporter activity score (PC9 [6]): -0.114 | ERK reporter activity score (PC9 [7]): -0.491 | JNK reporter activity score (PC9 [8]): 0.181 | WNT reporter activity score (PC9 [9]): 0.129 | NFkB reporter activity score (PC9 [10]): 0.158 | YAP/TAZ reporter activity score (PC9 [11]): 0.324

COc1cc2ncnc(Nc3ccc(F)c(Cl)c3)c2cc1NC(=O)/C=C/CN1CCCCC1
AKT reporter activity score (PC9 [1]): -0.392 | RAR reporter activity score (PC9 [2]): 0.516 | PKC reporter activity score (PC9 [3]): 0.0863 | PKA reporter activity score (PC9 [4]): -0.547 | p38 reporter activity score (PC9 [5]): -0.404 | HIF reporter activity score (PC9 [6]): 0.138 | ERK reporter activity score (PC9 [7]): -0.698 | JNK reporter activity score (PC9 [8]): -0.159 | WNT reporter activity score (PC9 [9]): 0.343 | NFkB reporter activity score (PC9 [10]): 0.23 | YAP/TAZ reporter activity score (PC9 [11]): 0.338

O=C(Nc1cc(C(F)(F)F)cc(C(F)(F)F)c1)c1cc(Cl)ccc1O
AKT reporter activity score (PC9 [1]): -0.694 | RAR reporter activity score (PC9 [2]): 0.372 | PKC reporter activity score (PC9 [3]): 0.146 | PKA reporter activity score (PC9 [4]): -0.27 | p38 reporter activity score (PC9 [5]): 0.0561 | HIF reporter activity score (PC9 [6]): 0.485 | ERK reporter activity score (PC9 [7]): -0.0507 | JNK reporter activity score (PC9 [8]): 0.113 | WNT reporter activity score (PC9 [9]): 0.101 | NFkB reporter activity score (PC9 [10]): 0.111 | YAP/TAZ reporter activity score (PC9 [11]): 0.257
